# Data published in PubChem BioAssay (NCATS).
# Results filed as inconclusive are left out. A call without a number means that no potency is given here. The source made the active and inactive calls. Calls follow the shape of the dose curve; as a rule, active = well fitted curve in the direction sought with a large enough effect; inconclusive = small, poorly fitted or top-dose-only effect, or another doubt; inactive = no such curve, though single readings can be large; an effect the other way counts as inactive or inconclusive.
# Assays:
# [1] = qHTS of pediatric cancer cell lines to identify multiple opportunities for drug repurposing: Primary screen for LAN-5 cells (AID 1347100); also: potency is read from the fitted curve at half-maximal effect
# Method in brief: (§1)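 Cells (500-1,000/well) rested 5 h, then received compounds for 48 h; metabolically active cells were measured by CellTiter-Glo luminescence. Final concentrations spanned up to 46 µM (MIPE, 11-point) or 0.59 nM-46 µM (NPC, 8-point) in primary screens, 11-point in follow-ups.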
# [2] = qHTS of pediatric cancer cell lines to identify multiple opportunities for drug repurposing: Primary screen for BT-12 cells (AID 1347101); also: nearly all actives have a fitted effect of over 25% in size; also: potency is read from the fitted curve at half-maximal effect
# Method in brief: as §1
# [3] = qHTS of pediatric cancer cell lines to identify multiple opportunities for drug repurposing: Primary screen for Rh18 cells (AID 1347102); also: nearly all actives have a fitted effect of over 65% in size; also: potency is read from the fitted curve at half-maximal effect
# Method in brief: as §1
# [4] = qHTS of pediatric cancer cell lines to identify multiple opportunities for drug repurposing: Primary screen for OHS-50 cells (AID 1347103); also: nearly all actives have a fitted effect of over 40% in size; also: potency is read from the fitted curve at half-maximal effect
# Method in brief: as §1
# [5] = qHTS of pediatric cancer cell lines to identify multiple opportunities for drug repurposing: Primary screen for RD cells (AID 1347104); also: nearly all actives have a fitted effect of over 55% in size; also: potency is read from the fitted curve at half-maximal effect
# Method in brief: (§2)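 Cells plated at 500-1,000/well in growth medium, compounds added after 5 h. MIPE tested at 11 points (from 0.78 nM), NPC at 8 points (from 0.59 nM). CellTiter-Glo luminescence after 48 h; concentration-response curves from primary screen.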
# [6] = qHTS of pediatric cancer cell lines to identify multiple opportunities for drug repurposing: Primary screen for MG 63 (6-TG R) cells (AID 1347105); also: nearly all actives have a fitted effect of over 50% in size; also: potency is read from the fitted curve at half-maximal effect
# Method in brief: as §2
# [7] = qHTS of pediatric cancer cell lines to identify multiple opportunities for drug repurposing: Primary screen for control Hh wild type fibroblast cells (AID 1347106); also: nearly all actives have a fitted effect of over 55% in size; also: potency is read from the fitted curve at half-maximal effect
# Method in brief: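 Viability after 48 h compound treatment at 37C, 500-1,000 cells/well, read as ATP luminescence with CellTiter-Glo. Primary screens used 11-point (MIPE, 0.78 nM-46 µM) or 8-point (NPC, 0.59 nM-46 µM) final concentrations; follow-up screens used 11-point dilutions.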
# [8] = qHTS of pediatric cancer cell lines to identify multiple opportunities for drug repurposing: Primary screen for Rh41 cells (AID 1347108); also: nearly all actives have a fitted effect of over 70% in size; also: potency is read from the fitted curve at half-maximal effect
# Method in brief: as §2
# [9] = qHTS of pediatric cancer cell lines to identify multiple opportunities for drug repurposing: Confirmatory screen for A673 cells (AID 1347110);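 also: potency is read from the fitted curve at half-maximal effect; cells exposed to compound for 48 h before the viability read; nearly all actives have a fitted effect of over 65% in size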
# Method in brief: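 Viability was read as ATP luminescence (CellTiter-Glo) after 48 h of compound exposure at 37 C in A673 cells seeded at 500-1,000/well. Titrations reached 46 uM final, with 11 points in the confirmatory screen. Concentration-response curves were fitted directly.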
# [10] = qHTS of pediatric cancer cell lines to identify multiple opportunities for drug repurposing: Confirmatory screen for NB-EBc1 cells (AID 1347115);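 also: cells exposed to compound for 48 h before the viability read; nearly all actives have a fitted effect of over 45% in size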; also: potency is read from the fitted curve at half-maximal effect
# Method in brief: as §1
# [11] = qHTS of pediatric cancer cell lines to identify multiple opportunities for drug repurposing: Confirmatory screen for control Hh wild type fibroblast cells (AID 1347121); also: nearly all actives have a fitted effect of over 70% in size
# Method in brief: as §1
# [12] = qHTS of pediatric cancer cell lines to identify multiple opportunities for drug repurposing: Primary screen for Rh30 cells (AID 1347107); also: nearly all actives have a fitted effect of over 75% in size; also: potency is read from the fitted curve at half-maximal effect
# Method in brief: as §1
# [13] = qHTS of pediatric cancer cell lines to identify multiple opportunities for drug repurposing: Confirmatory screen for NB1643 cells (AID 1347109); also: potency is read from the fitted curve at half-maximal effect; nearly all actives have a fitted effect of over 45% in size
# Method in brief: as §1
# [14] = qHTS of pediatric cancer cell lines to identify multiple opportunities for drug repurposing: Confirmatory screen for SK-N-MC cells (AID 1347111);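 also: potency is read from the fitted curve at half-maximal effect; cells exposed to compound for 48 h before the readout; nearly all actives have a fitted effect of over 70% in size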
# Method in brief: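 Seed 500-1,000 cells/well; rest 5 h at 37 degrees C. Pin-transfer compounds, 11-point titration. Incubate 48 h. Add CellTiter-Glo, 15 min RT, read luminescence.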
# [15] = qHTS of pediatric cancer cell lines to identify multiple opportunities for drug repurposing: Confirmatory screen for LAN-5 cells (AID 1347113); also: potency is read from the fitted curve at half-maximal effect; nearly all actives have a fitted effect of over 65% in size
# Method in brief: as §1
# [16] = qHTS of pediatric cancer cell lines to identify multiple opportunities for drug repurposing: Confirmatory screen for DAOY cells (AID 1347114); also: nearly all actives have a fitted effect of over 65% in size; also: potency is read from the fitted curve at half-maximal effect
# Method in brief: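 Viability measured as metabolically active cells via CellTiter-Glo luminescence following 48 hours of compound exposure, 11-point dilutions in confirmatory testing. 500-1,000 cells/well plated 5 hours before dosing; controls were DMSO and 2.3 µM bortezomib.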
# [17] = qHTS of pediatric cancer cell lines to identify multiple opportunities for drug repurposing: Confirmatory screen for BT-37 cells (AID 1347117); also: potency is read from the fitted curve at half-maximal effect; nearly all actives have a fitted effect of over 55% in size
# Method in brief: as §1
# [18] = qHTS of pediatric cancer cell lines to identify multiple opportunities for drug repurposing: Confirmatory screen for TC32 cells (AID 1347118)
# Method in brief: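 TC32 cells, 500-1,000/well in growth medium, compound-treated 48 h at 37 °C; viability from CellTiter-Glo luminescence. Primary screen: MIPE 11-point (0.78 nM–46 µM final), NPC 8-point (0.59 nM–46 µM final); confirmatory at 11-point dilutions.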
# [19] = qHTS of pediatric cancer cell lines to identify multiple opportunities for drug repurposing: Confirmatory screen for MG 63 (6-TG R) cells (AID 1347119); also: potency is read from the fitted curve at half-maximal effect; nearly all actives have a fitted effect of over 55% in size
# Method in brief: as §1
structure (smiles),measurement,setting,value
O=C(c1ccc(F)c(F)c1Nc1ccc(I)cc1F)N1CC(O)([C@H]2CCCCN2)C1,Potency,[1],935 nM (active)
same,Potency,[2],1090 nM (active)
same,Potency,[3],16600 nM (active)
same,Potency,[4],1090 nM (active)
same,Potency,[5],526 nM (active)
same,Potency,[6],29600 nM (active)
same,Potency,[7],16600 nM (active)
same,Potency,[8],18700 nM (active)
same,Potency,[9],26100 nM (active)
same,Potency,[10],inactive
same,Potency,[11],inactive
CC(C)C[C@@H](N)[C@H](O)C(=O)N[C@H](C(=O)N[C@H](C(=O)N[C@@H](CC(=O)O)C(=O)O)C(C)C)C(C)C,Potency,[1],inactive
same,Potency,[2],inactive
same,Potency,[3],inactive
same,Potency,[4],inactive
same,Potency,[5],inactive
same,Potency,[6],inactive
same,Potency,[7],inactive
O=C(O)C1=NC(C(=O)O)CC(C=CN2c3cc(O)c(OC4OC(CO)C(O)C(O)C4O)cc3CC2C(=O)O)=C1 (stereo unspecified),Potency,[1],inactive
same,Potency,[2],inactive
same,Potency,[3],inactive
same,Potency,[4],inactive
same,Potency,[5],inactive
same,Potency,[6],inactive
same,Potency,[7],inactive
same,Potency,[12],inactive
CN1CCN2c3ncccc3Cc3ccccc3C2C1 (stereo unspecified),Potency,[1],inactive
same,Potency,[2],inactive
same,Potency,[3],inactive
same,Potency,[4],inactive
same,Potency,[5],inactive
same,Potency,[6],inactive
same,Potency,[7],inactive
same,Potency,[12],inactive
same,Potency,[8],inactive
CN1C(=O)C(Cc2c[nH]c3ccccc23)NC1=S (stereo unspecified),Potency,[1],inactive
same,Potency,[2],inactive
same,Potency,[3],inactive
same,Potency,[4],inactive
same,Potency,[5],inactive
same,Potency,[6],inactive
same,Potency,[7],inactive
same,Potency,[12],inactive
Nc1ccc(-c2ccc3ncc4ccc(=O)n(-c5cccc(C(F)(F)F)c5)c4c3c2)cn1,Potency,[1],29.6 nM (active)
same,Potency,[2],3430 nM (active)
same,Potency,[3],148 nM (active)
same,Potency,[4],6.9 nM (active)
same,Potency,[5],235 nM (active)
same,Potency,[6],0.9 nM (active)
same,Potency,[12],1660 nM (active)
same,Potency,[8],26.4 nM (active)
same,Potency,[13],369 nM (active)
same,Potency,[9],185 nM (active)
same,Potency,[14],131 nM (active)
same,Potency,[15],165 nM (active)
same,Potency,[16],3690 nM (active)
same,Potency,[10],293 nM (active)
same,Potency,[17],117 nM (active)
same,Potency,[18],73.7 nM (active)
same,Potency,[19],20.8 nM (active)
CC(C)(OCc1nn(Cc2ccccc2)c2ccccc12)C(=O)O,Potency,[1],inactive
same,Potency,[2],inactive
same,Potency,[3],inactive
same,Potency,[4],inactive
same,Potency,[5],inactive
same,Potency,[6],inactive
same,Potency,[7],inactive
same,Potency,[12],inactive
same,Potency,[8],inactive
CC(C)=CCCC(C)=CCCC(C)=CCCC(C)=CCCC(C)=CCCC(C)=CCCC(C)=CCCC(C)=CCCC(C)=CCO,Potency,[1],inactive
same,Potency,[2],inactive
same,Potency,[3],inactive
same,Potency,[4],inactive
same,Potency,[5],inactive
same,Potency,[6],inactive
same,Potency,[7],inactive
same,Potency,[12],inactive
same,Potency,[8],inactive
Cc1cn([C@@H]2C[C@@H](O)[C@H](CO)O2)c(=O)[nH]c1=O,Potency,[1],inactive
same,Potency,[2],inactive
same,Potency,[3],inactive
same,Potency,[4],inactive
same,Potency,[5],inactive
same,Potency,[6],inactive
same,Potency,[7],inactive
same,Potency,[12],inactive
same,Potency,[8],inactive
COc1ccnc(CS(=O)c2nc3ccc(OC(F)F)cc3[nH]2)c1OC (stereo unspecified),Potency,[1],inactive
same,Potency,[2],inactive
same,Potency,[3],inactive
same,Potency,[4],inactive
same,Potency,[5],inactive
same,Potency,[6],inactive
same,Potency,[7],inactive
same,Potency,[12],inactive
same,Potency,[8],inactive
O=C(NCCCCN1CCOCC1)c1cc2ccccc2o1,Potency,[1],inactive
same,Potency,[2],inactive
same,Potency,[3],inactive
same,Potency,[4],inactive
same,Potency,[5],inactive
same,Potency,[6],inactive
same,Potency,[7],inactive
same,Potency,[8],inactive
CC(NCCc1ccc(O)cc1)C(O)c1ccc(O)cc1 (stereo unspecified),Potency,[1],inactive
same,Potency,[2],inactive
same,Potency,[3],inactive
same,Potency,[4],inactive
same,Potency,[5],inactive
same,Potency,[6],inactive
same,Potency,[7],inactive
same,Potency,[12],inactive
same,Potency,[8],inactive
O=C(O)CCNc1cc(N2CCc3ccccc3CC2)nc(-c2ccccn2)n1,Potency,[1],inactive
same,Potency,[2],inactive
same,Potency,[3],inactive
same,Potency,[4],inactive
same,Potency,[5],inactive
same,Potency,[6],inactive
same,Potency,[7],inactive
same,Potency,[12],inactive
CCOC(=O)[C@H](CCc1ccccc1)N[C@@H](C)C(=O)N1CCCC1C(=O)O (stereo partly specified),Potency,[1],inactive
same,Potency,[2],inactive
same,Potency,[3],inactive
same,Potency,[4],inactive
same,Potency,[5],inactive
same,Potency,[6],inactive
same,Potency,[7],inactive
same,Potency,[12],inactive
same,Potency,[8],inactive
same,Potency,[13],7370 nM (active)
same,Potency,[9],4140 nM (active)
same,Potency,[14],14700 nM (active)
same,Potency,[15],9270 nM (active)
same,Potency,[16],inactive
same,Potency,[18],7370 nM (active)
NS(=O)(=O)c1cc(Cl)c(Cl)c(S(N)(=O)=O)c1,Potency,[1],inactive
same,Potency,[2],inactive
same,Potency,[3],inactive
same,Potency,[4],inactive
same,Potency,[5],inactive
same,Potency,[6],inactive
same,Potency,[7],inactive
same,Potency,[12],inactive
same,Potency,[8],inactive
OC[C@H]1O[C@@H](Oc2ccc(O)cc2)[C@H](O)[C@@H](O)[C@H]1O,Potency,[1],inactive
same,Potency,[2],inactive
same,Potency,[3],inactive
same,Potency,[4],inactive
same,Potency,[5],inactive
same,Potency,[6],inactive
same,Potency,[7],inactive
same,Potency,[8],inactive
CCCCC(F)(F)[C@@]1(O)CC[C@H]2[C@H](CC(=O)[C@@H]2CCCCCCC(=O)O)O1,Potency,[1],inactive
same,Potency,[2],inactive
same,Potency,[3],inactive
same,Potency,[4],inactive
same,Potency,[5],inactive
same,Potency,[6],inactive
same,Potency,[7],inactive
same,Potency,[12],inactive
